In PubChem BioAssay (NCATS):
“And” between values parts separate entries of the source, which are not always exact repeats. Equal values may be shown once. Records with an inconclusive call do not appear. The source made the active and inactive calls. Unless noted, the call rests on the fitted dose curve; in most records, active means well fitted curve in either direction with a large enough effect (not every such curve was filed as active); inconclusive means small, poorly fitted or top-dose-only effect, or another doubt; inactive means flat fitted curve, though single readings scatter.

Key:
[1] = AP1 Signaling Pathway (AID 357); conditions: ME-180 (cervical carcinoma) AP-1-bla reporter, EGF-induced, beta-lactamase ratio, 5 h;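 further: ME-180 reporter cells stimulated with EGF at its EC50 level; on the % scale 0 is the no-effect control and ±100 the full control effect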
In short: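 AP-1-bla ME-180 cells, Opti-MEM + 0.5% dialyzed FBS, plated overnight 37 °C. Cpd titration + EC50 EGF, 5 h 37 °C. CCF4 2.5 h RT; ex 405, em 460/530 ratio → %activity, AC50.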

[2] = biological target: Cytochrome P450 1A2 (Homo sapiens) (UniProt P05177); assay: p450-cyp1a2 (AID 410; calls by dose curve; further: potency means the concentration at half of the fitted maximal effect;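 on activity change, negative = inhibition: -100% = full effect of reference inhibitor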); conditions: recombinant CYP1A2, luciferin-ME demethylation, luminescence; series mostly up to 57 µM
Sequence of Cytochrome P450 1A2 (Homo sapiens) (P05177 whole entry, looked up): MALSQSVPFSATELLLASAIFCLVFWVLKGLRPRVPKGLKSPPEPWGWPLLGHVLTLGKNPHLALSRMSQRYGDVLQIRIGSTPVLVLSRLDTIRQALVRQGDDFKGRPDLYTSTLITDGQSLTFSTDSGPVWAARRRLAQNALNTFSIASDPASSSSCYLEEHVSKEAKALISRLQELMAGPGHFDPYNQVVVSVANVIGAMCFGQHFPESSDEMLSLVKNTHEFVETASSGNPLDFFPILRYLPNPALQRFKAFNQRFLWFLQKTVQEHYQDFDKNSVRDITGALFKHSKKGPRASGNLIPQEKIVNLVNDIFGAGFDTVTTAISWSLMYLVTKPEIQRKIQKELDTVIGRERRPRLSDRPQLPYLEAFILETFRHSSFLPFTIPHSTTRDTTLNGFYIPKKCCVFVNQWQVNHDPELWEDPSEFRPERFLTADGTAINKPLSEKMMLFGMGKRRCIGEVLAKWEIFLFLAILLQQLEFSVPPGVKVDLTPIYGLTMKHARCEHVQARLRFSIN
In short: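 Luminescent readout of luciferin formed from Luciferin-ME by human CYP1A2; data normalized against complete inhibition by 57 uM furafylline. Enzyme 20nM, substrate 100uM at Km, 100mM KPO4 buffer, 60 min reaction at room temperature.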

[3] = NFAT Signaling Pathway (AID 444); conditions: Jurkat NFAT-bla M1, carbachol, beta-lactamase ratio, 5 h;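 further: carbachol stimulus at about its EC50 of 1 µM final; on the % scale 0 is the no-effect control and ±100 the full control effect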
In short: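 Read-out: CCF4 FRET ratio (460 nm/530 nm) after 1 h RT dye loading, used for %activity and AC50 from titration series. Cells: Jurkat NFAT-β-lactamase/M1 line, treated with compound plus 1 uM carbachol for 5 h, 37 °C.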

[4] = Cell Viability - BJ (AID 421; calls by dose curve;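 further: potency means the concentration at half of the fitted maximal effect; cells exposed to compound for 40 hours at 37 °C before readout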); conditions: BJ fibroblast viability, qHTS
In short: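 Cytotoxicity in human BJ foreskin fibroblasts is scored as loss of cellular ATP after a 40-hour exposure, measured by luciferase luminescence. Controls are DMSO and 100 uM tamoxifen.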

[5] = Cell Viability - Jurkat (AID 426;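 active means dose-dependent loss of cell ATP signal giving a full or clear fitted curve, ranked by lower potency value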;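 further: potency means the concentration at half of the fitted maximal effect; cells exposed to compound for 40 hours at 37 °C before ATP read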); conditions: qHTS
In short: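 qHTS, 1536-well; Jurkat E6-1, 5000 cells/well, complete medium; cpd 40 hr, 37 °C; CellTiter-Glo 20 min RT; luminescence. AC50 by Hill fit.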

[6] = Cell Viability - Hek293 (AID 427;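 active means compounds whose dose-response curve shows a full or clear partial loss of cell viability, called from curve shape rather than a numeric limit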;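 further: potency means the concentration at half of the fitted maximal effect; cells exposed to compound for 40 hours at 37 °C before reading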); conditions: qHTS
In short: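 qHTS, human embryonic kidney (adenovirus-transformed) cells; 40 hr cpd, 37 °C; CellTiter-Glo ATP luminescence. Norm: DMSO = 0, 100 uM tamoxifen = 100% inhibition. Hill-fit AC50.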

[7] = Cell Viability - HepG2 (AID 433; calls by dose curve;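 further: potency means the concentration at half of the fitted maximal effect; potency for ATP loss meaning cytotoxicity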); conditions: qHTS
In short: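 Cytotoxicity is scored as loss of intracellular ATP in HepG2 cells exposed to compounds for 40 h. Concentration-response curves, normalized to DMSO and 100 uM tamoxifen, give AC50 values.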

[8] = Cell Viability - MRC5 (AID 434; calls by dose curve;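 further: potency means the concentration at half of the fitted maximal effect; cells exposed to compound for 40 hours at 37 °C; potency reflects cytotoxicity seen as loss of intracellular ATP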); conditions: MRC5 lung fibroblast viability, qHTS
In short: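 qHTS cytotoxicity in human lung fibroblast MRC5 cells; 40 hr treatment, 37 °C; cellular ATP by luciferase luminescence; DMSO = 0%, 100 uM tamoxifen = 100% inhibition; Hill-fit AC50.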

[9] = Cell Viability - SK-N-SH (AID 435; calls by dose curve;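 further: potency means the concentration at half of the fitted maximal effect; compound exposure lasted 40 h at 37 °C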); conditions: SK-N-SH neuroblastoma cell viability qHTS
In short: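 Cells seeded at 1500 per well and incubated 5 hr at 37 °C. Compound added, then 40 hr at 37 °C. CellTiter-Glo added, 20 min at room temperature, luminescence read.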

CCN(CC)CCNC(=O)c1ccc(NC(C)=O)cc1
inactive: activity change, negative = inhibition ([1]; at 17.2 µM (top of the series)) -5.32% | activity change, negative = inhibition ([1]; at 38 µM (top of the series)) 9.43% | Potency [2] | activity change, negative = inhibition ([3]; at 17.2 µM (top of the series)) -13.8% | activity change, negative = inhibition ([3]; at 38 µM (top of the series)) -8.68%

CCCOc1ccccc1-c1nc2n[nH]nc2c(=O)[nH]1
active: Potency [2] 5.01 µM and 3.98 µM
inactive: activity change, negative = inhibition ([1]; at 17.2 µM (top of the series)) -18.5% | activity change, negative = inhibition ([1]; at 38 µM (top of the series)) -7.91% | activity change, negative = inhibition ([3]; at 17.2 µM (top of the series)) 14.8% | activity change, negative = inhibition ([3]; at 38 µM (top of the series)) 2.4%

CCn1cc(C(=O)O)c(=O)c2cc3c(cc21)OCO3
active: Potency [2] 5.01 µM and 2.51 µM
inactive: activity change, negative = inhibition ([1]; at 17.2 µM (top of the series)) -4.15% | activity change, negative = inhibition ([1]; at 38 µM (top of the series)) -1.96% | activity change, negative = inhibition ([3]; at 17.2 µM (top of the series)) -7.01% | activity change, negative = inhibition ([3]; at 38 µM (top of the series)) 7.6%

CNCCCN1c2ccccc2CCc2ccccc21
inactive: activity change, negative = inhibition ([1]; at 17.2 µM (top of the series)) 29.5% and 18.8%

CN(C)CC/C=C1\c2ccccc2COc2ccccc21
inactive: activity change, negative = inhibition ([1]; at 17.2 µM (top of the series)) 22.2% | activity change, negative = inhibition ([1]; at 38 µM (top of the series)) 23.8%
active: Potency [2] 12.6 µM and 5.01 µM and 15.8 µM | activity change, negative = inhibition ([3]; at 17.2 µM (top of the series)) -44.9%

COc1cc(Cc2cnc(N)nc2N)cc(OC)c1OC
inactive: activity change, negative = inhibition ([1]; at 17.2 µM (top of the series)) 1.37% | activity change, negative = inhibition ([1]; at 38 µM (top of the series)) -4.63% | Potency [4] > 92 µM | Potency [5] > 92 µM | Potency [6] > 92 µM | Potency [7] > 92 µM | Potency [8] > 92 µM | Potency [9] > 92 µM | activity change, negative = inhibition ([3]; at 17.2 µM (top of the series)) -13.2% | activity change, negative = inhibition ([3]; at 38 µM (top of the series)) -9.42%

CCCCNC(=O)NS(=O)(=O)c1ccc(C)cc1
inactive: activity change, negative = inhibition ([1]; at 17.2 µM (top of the series)) -5% and 1.1% | activity change, negative = inhibition ([1]; at 38 µM (top of the series)) 6.49% | Potency [2] | Potency [4] > 92 µM | Potency [5] > 92 µM | Potency [6] > 92 µM | Potency [7] > 92 µM | Potency [8] > 92 µM | Potency [9] > 92 µM | activity change, negative = inhibition ([3]; at 17.2 µM (top of the series)) -4.27% | activity change, negative = inhibition ([3]; at 38 µM (top of the series)) 12.5%
